Measured values taken from the supplement of paper PMC5407854, “Inhibitor of ppGalNAc-T3-mediated O-glycosylation blocks cancer cell invasiveness and lowers FGF23 levels” (eLife, 2017).
Whole data set: some 1,700 compounds, median “T3 sensor activation Q score (MG/GFP ratio z-score vs DMSO controls)” near 0.25, cut for the highest 2% near 1.9. The sample as a whole holds a higher share of the highest values than the screen did.

These molecules were tested on ppGalNAc-T3 sensor (assay: T3 sensor activation Q score (MG/GFP ratio z-score vs DMSO controls) (SD units); higher = more sensor activation (inhibition of ppGalNAc-T3 glycosylation)). Conditions: HEK293 sensor cells; 10 µM; 6 h.
Experimental: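 Cells were treated with compound at 10 uM for 6 h, then MG/GFP ratio was read by flow cytometry (10,000 cells per well, duplicate wells). Q = (R - R_neg)/SD_neg relative to DMSO vehicle controls; the signal rises when the glycosyltransferase is inhibited.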
`NC1(N2SC(S)=C3CCCC=C32)CCCCC1` was tested, and the “T3 sensor activation Q score” value was 0.75. With `O=C(C(Cl)Cl)N1CC2CCC(CC2)C1` the “T3 sensor activation Q score” value was 1.4. With `O=C(c1ccc(OCCN2CCCCC2)cc1)c1c(-c2ccc(O)cc2)sc2cc(O)ccc12` the “T3 sensor activation Q score” value was 2.7. `CN1C(=C=Cc2cc(I)c(O)c(I)c2)C(C)(C)c2ccccc21` was tested, and the “T3 sensor activation Q score” value was 1.9. `CC(C)CC(NC(=O)OCc1ccccc1)C(=O)NC(Cc1c[nH]c2ccccc12)C(=O)O` (stereo not drawn) was tested, and the “T3 sensor activation Q score” value was -0.85. For `CCOC(=O)Nc1csnn1`, the “T3 sensor activation Q score” value was -0.7. With `C(=N\n1cnnc1)/c1ccc2c(c1)CCC2` the “T3 sensor activation Q score” value was 0.05. In the case of `CCOC(=O)c1cc[nH]c1CC(=O)NC`, the “T3 sensor activation Q score” value is reported as 0.6. In the case of `CCOC(=O)/C=C/c1ccc(C(=O)OCC)[nH]1`, the “T3 sensor activation Q score” value is reported as -1.5. For `CN(C)S(=O)(=O)c1ccccc1N=C=S`, the “T3 sensor activation Q score” value was -1.15. `COc1ccc(Br)c2c1C(=O)CC2` was tested, and the “T3 sensor activation Q score” value was -1.4. In the case of `NC(N)=Nc1ccc(N=C(N)N)cc1`, the “T3 sensor activation Q score” value is reported as 0.3. `CCOC(=O)N1CCN(Cc2c(O)ccc3ccccc23)CC1` was tested, and the “T3 sensor activation Q score” value was -0.95. For `NC(=O)c1cc2c3ccccc3ccn2c1-c1ccccc1`, the “T3 sensor activation Q score” value was 2.95. With `CCOC(=O)c1c(O)cc(C)[nH]c1=O` the “T3 sensor activation Q score” value was -0.85. For `CCOc1ccc(NC(=S)NC(=O)c2ccco2)cc1`, the “T3 sensor activation Q score” value was -1.05. With `C[C@@H]1C[C@H]2OC(=O)[C@@]3(C)CCC[C@@](C)([C@@H]23)[C@@]1(O)CCc1ccoc1` the “T3 sensor activation Q score” value was 0.2. In the case of `CC1(c2ccccc2)O[C@@H]2C[C@H]3[C@@H]4CCC5=CC(=O)C=C[C@]5(C)[C@@]4(F)[C@@H](O)C[C@]3(C)[C@]2(C(=O)CO)O1` (stereo partly drawn), the “T3 sensor activation Q score” value is reported as 3.35. In the case of `CC(C)(C)n1nc(C2CC2)cc1NC(=O)Nc1ccc(Cl)cc1`, the “T3 sensor activation Q score” value is reported as 0.7. For `O=C1/C(=C\c2ccc([N+](=O)[O-])cc2)CCc2ccccc21`, the “T3 sensor activation Q score” value was 0.4. `OCc1nc2nc(Cl)c(Cl)nc2[nH]1` was tested, and the “T3 sensor activation Q score” value was -1.15. In the case of `CN(C)CCCN1c2ccc3ccccc3c2Sc2cccc(Cl)c21`, the “T3 sensor activation Q score” value is reported as -0.4. `O=C(Nc1ccc2ncccc2c1)Nc1ccc2ncccc2c1` was tested, and the “T3 sensor activation Q score” value was 0.15. In the case of `O=C(c1ccccc1)C1C(c2ccccc2)C1[N+](=O)[O-]` (stereo not drawn), the “T3 sensor activation Q score” value is reported as 1.7. `CCCCOc1ccc(N=Nc2ccc(N)nc2N)cn1` was tested, and the “T3 sensor activation Q score” value was 1.7. For `CCc1noc2cc(-c3ccccc3)n(C)c(=O)c12`, the “T3 sensor activation Q score” value was 0.35. In the case of `CC(C)NC(=O)c1ccc(C(C)C)cc1`, the “T3 sensor activation Q score” value is reported as -0.3. With `CCCCCCCC1(C)NC(=O)NC1=O` (stereo not drawn) the “T3 sensor activation Q score” value was -1.9. In the case of `c1ccc2[nH]c(CCCCCc3nc4ccccc4[nH]3)nc2c1`, the “T3 sensor activation Q score” value is reported as -0.5. For `Cn1c(N)c(C(=O)/C=C/c2ccccc2)c(=O)[nH]c1=O`, the “T3 sensor activation Q score” value was 1.7. `C#Cc1cccc(Nc2ncnc3cc(OCCOC)c(OCCOC)cc23)c1` was tested, and the “T3 sensor activation Q score” value was 2.15. In the case of `NC(=O)Nc1ccc(Nc2ccccc2)cc1`, the “T3 sensor activation Q score” value is reported as 0.7. `Oc1ccc(Nc2ccnc3cc(Cl)ccc23)cc1` was tested, and the “T3 sensor activation Q score” value was 1.1. `O=C(Nc1ccc(O)c(C(=O)O)c1)Oc1ccccc1` was tested, and the “T3 sensor activation Q score” value was 0.9. In the case of `S=c1[nH]cc2cnccn12`, the “T3 sensor activation Q score” value is reported as -1.4. For `CC(=O)[C@H]1CC[C@H]2[C@@H]3CCC4=CC(=O)CC[C@]4(C)[C@@]3(F)[C@@H](O)C[C@]12C`, the “T3 sensor activation Q score” value was 0.55. `c1ccc2c(c1)[nH]c1c3ccccc3sc21` was tested, and the “T3 sensor activation Q score” value was -0.95. `CC1(C)N=C(N)NC(=NCCCOc2ccc([N+](=O)[O-])cc2)N1` was tested, and the “T3 sensor activation Q score” value was 0.35. `CC(=O)NS(=O)(=O)c1ccc2sc(C)nc2c1` was tested, and the “T3 sensor activation Q score” value was 0.15. In the case of `O=C(Nc1cccc([N+](=O)[O-])c1)c1cccc(C(=O)Nc2cccc([N+](=O)[O-])c2)c1`, the “T3 sensor activation Q score” value is reported as -0.25. For `Nc1ccc2c(c1)Cc1cc(Cl)c(Cl)cc1-2`, the “T3 sensor activation Q score” value was -0.65. In the case of `O=C(Nc1ccc(Nc2ccncc2)cc1)c1ccc(Nc2ccnc3ccc([N+](=O)[O-])cc23)cc1[N+](=O)[O-]`, the “T3 sensor activation Q score” value is reported as -1.4. With `Cc1cnc2cc(Cl)ccc2c1SCC(=O)O` the “T3 sensor activation Q score” value was 0.5. `COc1cc2ncnc(Nc3ccc(F)c(Cl)c3)c2cc1OCCCN1CCOCC1` was tested, and the “T3 sensor activation Q score” value was 1.2. For `C[C@@H]1O[C@@H](Oc2c(-c3cc(O)c(O)c(O)c3)oc3cc(O)cc(O)c3c2=O)[C@H](O)[C@H](O)[C@H]1O`, the “T3 sensor activation Q score” value was 0.05. `COC(=O)C1(F)C(=O)NC(=O)NC1OC` (stereo not drawn) was tested, and the “T3 sensor activation Q score” value was 0.6. In the case of `NC1=C(O)C(=O)C(c2ccccc2)O1` (stereo not drawn), the “T3 sensor activation Q score” value is reported as 0.05. `NC(=O)CCC(C(=O)O)N1C(=O)c2ccc(O)cc2C1=O` (stereo not drawn) was tested, and the “T3 sensor activation Q score” value was -0.1. `O=C(O)C1OCC2(CO1)COC(C(=O)O)OC2` (stereo not drawn) was tested, and the “T3 sensor activation Q score” value was 0.6. For `CC1CC(C)(C)NC2(CCCC2)N1` (stereo not drawn), the “T3 sensor activation Q score” value was -0.6. With `CCOC(=O)C1(C#N)C(=O)CSC1=Nc1ccccc1Cl` (stereo not drawn) the “T3 sensor activation Q score” value was -1.05. With `CC(C)(C)c1ccc(C(=O)N2CCOC23CCCCC3)cc1` the “T3 sensor activation Q score” value was 1.85. In the case of `CCOC(=O)/C=C/c1nc(C(=O)OCC)c(C)c(=O)[nH]1`, the “T3 sensor activation Q score” value is reported as 1.9. With `Cc1nc2ccccc2nc1NS(=O)(=O)c1ccc(N)cc1` the “T3 sensor activation Q score” value was -0.1. `CN(C)c1ccc(N=Nc2ccccn2)cc1` was tested, and the “T3 sensor activation Q score” value was -0.95. In the case of `Cc1ccc(N=Nc2c(O)c3ccccc3[nH]c2=O)c(S(=O)(=O)N(C)C)c1`, the “T3 sensor activation Q score” value is reported as 0.95. For `N#CC1=C2CCCCC2(O)NC1=O` (stereo not drawn), the “T3 sensor activation Q score” value was -0.45. With `COc1cc(Cl)c(CC(=O)c2c[nH]c3ccccc23)cc1OC` the “T3 sensor activation Q score” value was 1.05. With `c1cc(CN2CCCNCCNCCCNCC2)ccc1CN1CCCNCCNCCCNCC1` the “T3 sensor activation Q score” value was -0.5. `OCCCCc1nccc2c1[nH]c1ccccc12` was tested, and the “T3 sensor activation Q score” value was 1. With `COC(=O)CC1OCC=C2CN3CCC45C6=CC(=O)C(=O)C([N+](=O)[O-])=C6NC4C1C2CC35` (stereo not drawn) the “T3 sensor activation Q score” value was -0.2. `COc1c(C=O)c2c(c(OC)c1OC)-c1ccc(OC)c(=O)cc1C(NC(C)=O)CC2` (stereo not drawn) was tested, and the “T3 sensor activation Q score” value was 4.1. In the case of `CC1(C)CC(Nc2ccc(Nc3ccccc3)cc2)CC(C)(C)N1`, the “T3 sensor activation Q score” value is reported as 1.85. In the case of `OC(COc1ccc(Cl)cc1)CN1CCN(c2cccc(Cl)c2)CC1` (stereo not drawn), the “T3 sensor activation Q score” value is reported as -0.65. `COC1=C[C@@H](C)[C@@H]2C[C@H]3OC(O)C[C@H]4C(C)=C(OC)C(=O)[C@H]([C@@]2(C)C1=O)[C@@]34C` (stereo partly drawn) was tested, and the “T3 sensor activation Q score” value was 0.4. In the case of `COc1cc2c(Nc3ccc(Br)cc3F)ncnc2cc1OCC1CCN(C)CC1`, the “T3 sensor activation Q score” value is reported as 2.1. `CC(=NO)C1CC(CC(=O)O)C1(C)C` (stereo not drawn) was tested, and the “T3 sensor activation Q score” value was -0.55. With `Cc1cc(=O)c2c(=O)[nH][nH]c2[nH]1` the “T3 sensor activation Q score” value was -1.35. In the case of `Cn1c(CO)cnc1-c1ccccc1`, the “T3 sensor activation Q score” value is reported as 0.3. For `O=c1[nH]cnc2c1ncn2Cc1ccc([N+](=O)[O-])cc1`, the “T3 sensor activation Q score” value was 0.15. In the case of `Cn1c(=O)c2c(nc(Oc3ccccc3)n2C)n(C)c1=O`, the “T3 sensor activation Q score” value is reported as 0.7. In the case of `OC[C@H]1O[C@@H](n2cnc3c2NC=NC[C@H]3O)C[C@@H]1O`, the “T3 sensor activation Q score” value is reported as 1.3. With `O=S1(=O)CSCS(=O)(=O)C1` the “T3 sensor activation Q score” value was -0.85. `N=C(N)n1c(N)nc2ccccc2c1=O` was tested, and the “T3 sensor activation Q score” value was -0.55. For `Oc1ccccc1Nc1ccccn1`, the “T3 sensor activation Q score” value was 1.75. In the case of `CC1CC=C(O)C12OCC(C)(C)CO2` (stereo not drawn), the “T3 sensor activation Q score” value is reported as -0.05. With `O=C(O)CSc1nc2ccccc2s1` the “T3 sensor activation Q score” value was -0.1. In the case of `O=C(Nc1cccc2ccccc12)c1ccccc1`, the “T3 sensor activation Q score” value is reported as -0.45.
